# Screens (PubChem)
# Compounds with a hit are over-represented: about 19% of the library has one in this group of screens.
# MCF10A rerep: A quantitative high throughput screen for small molecules that induce DNA re-replication in MCF 10a normal breast cells; MCF 10A DNA re-replication, Hoechst nuclear intensity, 48 h; Potency, µM (highest dose often 46.1 µM), for inactives: at the top dose activity, positive = re-replication, most hits filed as activators; 2.9% of 350,000 active; AID 624296, 2012; also: potency is read from the fitted curve at half-maximal effect; % of control where 0% means no effect; nearly all actives have a fitted effect of over 50% in size
# IL1B secr inh: qHTS for Inhibitors of Inflammasome Signaling: IL-1-beta AlphaLISA Primary Screen; AID 743279, 2014; THP-1 LPS/ATP IL-1B secretion, AlphaLISA, 16 h; stronger effect = lower value; 4.7% of 360,000 active; activity change, % at 57.5 µM; in the data active = activity change below about -50%; inconclusive = mostly about -30% to -49%; also: % is scaled to controls: 0 for no effect and ±100 for the full control effect
#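 THP-1 cells pretreated 1 hr with compounds (up to 57.5 uM final), then stimulated with LPS (250 ng/mL final) plus ATP (1.25 mM final); secreted IL-1B measured by AlphaLISA after 16 hr, decreased signal indicating inhibition.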
# DT40 TDP1 no CPT: qHTS for Inhibitors of human tyrosyl-DNA phosphodiesterase 1 (TDP1): qHTS in cells in absence of CPT; DT40 Tdp1-/- hTDP1 cells, no CPT, ATP luminescence, 48 h; Potency, µM (series often up to 46.2 µM), without a hit: top-dose activity change, negative = growth inhibition, most hits filed as inhibitors; 15% of 420,000 active; AID 686978, 2013; also: potency is read from the fitted curve at half-maximal effect; % is scaled to controls: 0 for no effect and ±100 for the full control effect; nearly all actives have a fitted effect of over 55% in size
#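 Growth of hTDP1-complemented DT40 Tdp1-knockout cells is measured by ATP luminescence after at least 48 hr compound exposure at 37 °C, with DMSO substituting for the 20 nM CPT used in the parallel screen.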
# SW480 rerep: A quantitative high throughput screen for small molecules that induce DNA re-replication in SW480 colon adenocarcinoma cells. SW480 DNA re-replication, Hoechst DNA content imaging, 48 h. Potency, µM (top dose mostly 46.1 µM), for inactives: top-dose re-replication activation, usual class: activators. 1.8% of 340,000 active; also: potency is read from the fitted curve at half-maximal effect; % of control where 0% means no effect; nearly all actives have a fitted effect of over 55% in size
#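 Quantitative HTS format with DMSO vehicle controls; 48 hr drug incubation at 37 C, then 40 min Hoechst staining and scanning imager measurement at 405 nm excitation.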
# DT40 TDP1 CPT: qHTS for Inhibitors of human tyrosyl-DNA phosphodiesterase 1 (TDP1): qHTS in cells in presence of CPT; chicken DT40 Tdp1-/-;hTDP1 cells + 20 nM CPT, ATP luminescence, 48 h; Potency, µM (series often up to 46.2 µM), for the others: top-dose activity change, negative = growth inhibition, actives largely listed as inhibitors; 12% of 420,000 active; AID 686979, 2013; also: potency is read from the fitted curve at half-maximal effect; % is scaled to controls: 0 for no effect and ±100 for the full control effect; nearly all actives have a fitted effect of over 55% in size
#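 Chicken DT40 Tdp1-/- cells stably complemented with human TDP1 were seeded at 400 cells/well in medium containing 20 nM camptothecin, exposed to pin-transferred compounds, and grown at 37 °C for at least 48 hr. Viability was read as ATP luminescence.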
# BCR signal inh: qHTS Assay to Find Inhibitors of Chronic Active B-Cell Receptor Signaling; ABC-DLBCL IkBa-CBG/CBR reporter, luminescence ratio, 4 h; Potency, µM (doses to about 46.1 µM), without a hit: top-dose activity change, negative = inhibition, most hits filed as inhibitors; 0.05% of 340,000 active; active = well fitted inhibition curve with a large enough effect in the signal ratio, with a control signal flat, not every such curve was filed as active; inconclusive = small, poorly fitted or top-dose-only effect, or effect the other way, or a change in a side signal; the % refers to the signal ratio;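 also: potency is read from the fitted curve at half-maximal effect; plate controls were basal doxycycline-induced cells for no effect and cells given 10 µM MG132 for full effect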
#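 TMD8 human ABC-DLBCL cells with doxycycline-inducible IκBα–green luciferase fusion and unfused red luciferase, in 0.5% FBS medium; compounds up to 46 uM, 4 h at 37C. Green/red luminescence ratio, filter-overlap corrected, fitted to concentration-response curves.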
# Starred values were filed as active, the others as inactive; ? = inconclusive; / = not tested or not shown; [ ] = another dose, or the depositor's remark. Unless noted, calls follow the shape of the dose curve; as a rule, active = well fitted curve in the direction sought with a large enough effect; inconclusive = small, poorly fitted or top-dose-only effect, or another doubt; inactive = no such curve, though single readings can be large; an effect the other way counts as inactive or inconclusive.
SMILES,MCF10A rerep,IL1B secr inh,DT40 TDP1 no CPT,SW480 rerep,DT40 TDP1 CPT,BCR signal inh
COc1ccc(/C=C/c2ccc3ccccc3[n+]2C)cc1OC,-7.9%,-5.6,18.4µM*,-29.2%,12.6µM*,8.1%
Nc1ccn([C@@H]2O[C@H](CO)[C@@H](O)C2(F)F)c(=O)n1,/,/,0.0094µM*,/,0.0094µM*,/
COc1cc2[nH]c(=S)n(CCN3CCOCC3)c(=O)c2cc1OC,?,17.1,-1.3%,-5.0%,-2.7%,-1.8%
Cc1ccc(NC(=O)COc2cccc(Oc3ccccc3)c2)cc1S(=O)(=O)N1CCOCC1,4.1%,17.8,?,-4.0%,?,?
CSCCC(C(=O)Nc1c(C)cccc1C)N1CCN(C/C=C/c2ccccc2)CC1 (centres undefined),/,-21.2,13µM*,/,?,/
CN(C)C(=O)CNC(=O)CN1C(=O)NC2(CCCc3sccc32)C1=O (centres undefined),-3.3%,-64.7*,5.9%,1.2%,-3.7%,-5.6%
CCc1c(C)sc(NC(=O)CN2CCN(C(=O)c3ccco3)CC2)c1C(=O)OC,14.7%,-78.7*,?,-3.1%,18.4µM*,-2.5%
CN1OC[C@@H]2CN[C@H](c3cccc(Oc4ccccc4)c3)C[C@@H]21,/,-10.4,-0.8%,/,-4.0%,/
O=C(COC(=O)CCS(=O)(=O)c1ccc(F)cc1)NC1CCCCC1,?,1.0,24.7%,-23.6%,-5.2%,0.7%
O=C(Nc1ccc2c(c1)OCO2)c1cc(-c2ccc(O)cc2)on1,10.3µM*,-11.4,-23.6%,?,-24.3%,?
O=c1oc2cc(Oc3ccc(C(F)(F)F)cc3[N+](=O)[O-])ccc2c2c1CCC2,?,-23.2,-8.7%,-0.1%,-3.2%,-8.9%
O=C(Nc1cccc(Cl)c1)N(CCN1CCOCC1)Cc1cccc(Cl)c1,?,-76.5*,?,?,?,2.2%
CCOC(=O)c1ccc(NC(=O)c2nn(CC)cc2Br)cc1,20.8%,-20.3,-19.4%,1.2%,-2.2%,?
CC(=O)Nc1cc(-c2ccc(Cl)cc2)[nH]n1,-22.8%[9.22 µM],5.1,?,-48.1%,?,-1.2%
Cc1noc2ncnc(N3CCCC(C(=O)NCCC(C)C)C3)c12 (centres undefined),/,/,7.31µM*,/,8.2µM*,/
Cc1cccc2c1N(C(=O)CN1C(=O)c3ccccc3C1=O)C(C)(C)c1ssc(=S)c1-2,-8.7%,-13.9,-11.4%,-3.5%,-11.5%,1.4%
CCn1cc(S(=O)(=O)Nc2cc(F)ccc2C)cn1,-0.1%,24.5,10.6%,2.2%,5.5%,-4.0%
C[C@H](CO)N1C[C@H](C)[C@@H](CN(C)Cc2ccc3c(c2)OCO3)Oc2c(NC(=O)C3CCCCC3)cccc2C1=O,?,?,23.1µM*,?,20.6µM*,-0.1%
O=C(NCCC(=O)N(CCc1ccccc1)Cc1ccccc1)c1ccc([N+](=O)[O-])cc1,20.4%,-14.1,23.1µM*,1.6%,?,0.7%
COc1ccccc1N1CCN(S(=O)(=O)CCNC(=O)c2cc(=O)c3ccccc3o2)CC1,5.5%,-0.2,25.9µM*,-18.1%,?,-1.6%
COc1ccccc1NC1=C(N2CCCCC2)C(=O)c2ccccc2C1=O,3.26µM*,?,1.84µM*,4.61µM*,2.06µM*,?
O=C1C(Nc2cccc(O)c2)=C(N2CCCCC2)C(=O)c2ccccc21,3.3%,-83.6*,7.31µM*,1.2%,8.2µM*,?
CCCCn1c(N)c(N(CCOC)C(=O)c2ccc3c(c2)OCCO3)c(=O)[nH]c1=O,2.1%,7.2,9.0%,-1.8%,10.1%,-6.3%
Cc1ccc(S(=O)(=O)N(C)C[C@@H]2OCc3cnnn3CCCC(=O)N([C@@H](C)CO)C[C@H]2C)cc1,/,13.5,-11.3%,/,-3.6%,/
CN1/C(=C\C=N\NC(=O)c2cccnc2)C(C)(C)c2ccccc21,3.8%,-4.2,?,-0.6%,-4.0%,?
SMILES,MCF10A rerep,IL1B secr inh,DT40 TDP1 no CPT,SW480 rerep,DT40 TDP1 CPT,BCR signal inh
CCc1ccc2[nH]c(=O)c(CN(Cc3ccccc3OC)C(=O)Nc3ccccc3OC)cc2c1,?,-60.3*,23.1µM*,7.0%,18.4µM*,25.6%
Cc1nc2c(sc3nc4c(cc32)COC(C)(C)C4)c(=O)n1CC(=O)NCc1ccco1,?,62.5,4.11µM*,?,3.26µM*,?
CN(Cc1cccs1)c1ncnc2sccc12,16.3%,-21.1,16.4µM*,0.1%,?,?
c1ccc(CCCN2CCN(c3ccccc3)CC2)cc1,?,7.7,-7.0%,2.8%,12.8%,-1.0%
Cc1ccc(NC(=O)c2ccc(NCCCN3CCC(C)CC3)c([N+](=O)[O-])c2)cc1F,19.0%,?,8.2µM*,?,4.61µM*,?
O=S1(=O)CCO[C@H]2Cc3ccccc3[C@H]2N1Cc1cccc(Cl)c1,?,-2.4,17.8µM*,-11.5%,?,1.5%
Cc1ccc(CN2C(=O)N/C(=C\c3ccc(-c4ccc(C(=O)O)cc4C)o3)C2=O)cc1,?,-14.0,-5.6%,7.31µM*,-12.9%,3.7%
COc1ccc(-c2ccc(SCC(=O)c3cccs3)nn2)cc1OC,4.4%,-18.2,16.4µM*,2.5%,?,-7.3%
CCOc1ccc(S(=O)(=O)N2CCCC(C(=O)NCC3CCCO3)C2)cc1 (centres undefined),-1.8%,11.0,-1.5%,-1.5%,-15.0%,?
COc1ccc(C(=O)CN2C3=NCCCN3c3ccccc32)cc1OC,-0.7%,-9.1,16.4µM*,0.259µM*,20.6µM*,1.5%
CC1C(=O)OC(c2ccc(Cl)cc2)C(C)(C)C1=O (centres undefined),-7.7%,-0.4,?,-1.9%,-2.5%,8.6%
CN(c1ccc(-c2csc(NC(=O)C3CC(=O)N(Cc4ccco4)C3)n2)cc1)S(C)(=O)=O (centres undefined),9.4%,-2.4,-16.1%,8.8%,?,-0.3%
COc1ccc(-c2noc(CCC(=O)NCc3ccc(OC)cc3OC)n2)cc1,/,/,16.4µM*,/,?,/
O=C(CCCCC(=O)Nc1ccccc1Cl)Nc1ccccc1Cl,-0.9%,-8.3,-1.5%,2.91µM*,-8.5%,0.5%
CCCCSc1nc2sc3c(c2c(=O)[nH]1)CC(C)(CC)OC3 (centres undefined),?,-6.5,-24.7%,0.2%,1.4%,?
CCc1nnc(NC(=O)CSc2ccc(-c3cccs3)nn2)s1,-0.5%,38.4,-14.1%,-4.2%,-5.4%,1.7%
COc1ccc(N2CC(NC(=O)/C=C\c3ccccc3)CC2=O)cc1 (centres undefined),/,/,-9.5%,/,-2.3%,-2.5%
